As usually defined, the inhibition is the drop in the measured response relative to a control, in per cent.

SMILES strings stand for the structures.

We go through 17 compounds from ChEMBL document CHEMBL1961873, “Compounds: GSK PKIS; Assays: Nanosyn kinase panel” (2012).

Assay [1] has as its target T1, Serine/threonine-protein kinase TBK1 (Homo sapiens) (UniProt Q9UHD2).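 Also: values are mean inhibition of TBK1, screened as part of the GSK published kinase inhibitor set.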
T1 sequence (whole entry): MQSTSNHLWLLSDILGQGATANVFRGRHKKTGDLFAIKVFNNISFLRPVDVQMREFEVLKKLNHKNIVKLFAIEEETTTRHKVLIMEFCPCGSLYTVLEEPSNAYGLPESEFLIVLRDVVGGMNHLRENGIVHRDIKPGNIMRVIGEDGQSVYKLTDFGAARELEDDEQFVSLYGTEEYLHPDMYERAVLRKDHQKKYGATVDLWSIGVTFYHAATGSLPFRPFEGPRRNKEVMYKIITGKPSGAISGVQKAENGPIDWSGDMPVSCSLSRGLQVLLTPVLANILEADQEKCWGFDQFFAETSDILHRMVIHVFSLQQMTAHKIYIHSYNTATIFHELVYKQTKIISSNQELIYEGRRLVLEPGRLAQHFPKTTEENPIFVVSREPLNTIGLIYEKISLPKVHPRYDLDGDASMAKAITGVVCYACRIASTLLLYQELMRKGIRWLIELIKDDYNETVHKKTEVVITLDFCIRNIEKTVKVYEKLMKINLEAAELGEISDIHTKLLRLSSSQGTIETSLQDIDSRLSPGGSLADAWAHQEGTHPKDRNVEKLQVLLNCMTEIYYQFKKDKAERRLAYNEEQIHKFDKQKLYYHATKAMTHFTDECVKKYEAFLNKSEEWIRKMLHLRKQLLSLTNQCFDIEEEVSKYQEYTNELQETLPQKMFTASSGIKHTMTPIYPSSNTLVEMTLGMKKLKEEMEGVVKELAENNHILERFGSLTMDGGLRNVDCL
The note with it: at 1 µM.

The target in assay [2] is T2, Testis-specific serine/threonine-protein kinase 1 (Homo sapiens) (UniProt Q9BXA7).
T2 sequence (whole entry): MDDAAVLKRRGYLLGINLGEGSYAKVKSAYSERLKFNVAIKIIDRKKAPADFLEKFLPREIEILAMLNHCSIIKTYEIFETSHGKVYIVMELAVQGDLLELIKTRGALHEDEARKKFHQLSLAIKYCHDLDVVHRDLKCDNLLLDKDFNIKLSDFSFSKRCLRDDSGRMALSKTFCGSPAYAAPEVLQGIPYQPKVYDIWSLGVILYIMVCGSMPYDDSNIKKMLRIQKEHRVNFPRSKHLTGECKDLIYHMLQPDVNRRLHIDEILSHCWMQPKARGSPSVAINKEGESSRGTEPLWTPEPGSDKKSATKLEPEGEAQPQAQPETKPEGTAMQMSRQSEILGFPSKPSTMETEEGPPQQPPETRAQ
The note with it: at 0.1 µM.

The target in assay [3] is T2, Testis-specific serine/threonine-protein kinase 1 (Homo sapiens). The note with it: at 1 µM.
Assay [4] has as its target T3, Testis-specific serine/threonine-protein kinase 2 (Homo sapiens) (UniProt Q96PF2).
T3 sequence (whole entry): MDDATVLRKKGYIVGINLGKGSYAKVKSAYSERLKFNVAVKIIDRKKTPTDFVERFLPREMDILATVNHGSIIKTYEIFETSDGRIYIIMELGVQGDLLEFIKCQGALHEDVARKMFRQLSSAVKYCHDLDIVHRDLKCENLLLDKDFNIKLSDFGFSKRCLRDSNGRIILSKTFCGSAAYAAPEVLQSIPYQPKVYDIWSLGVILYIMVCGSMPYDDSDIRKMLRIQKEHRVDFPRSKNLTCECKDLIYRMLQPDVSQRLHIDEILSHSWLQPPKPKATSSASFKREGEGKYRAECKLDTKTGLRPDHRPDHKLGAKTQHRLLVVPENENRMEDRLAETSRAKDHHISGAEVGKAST
The note with it: at 0.1 µM.

Assay [5] has as its target T3, Testis-specific serine/threonine-protein kinase 2 (Homo sapiens). As to conditions: at 1 µM.
Assay [6] addresses Casein kinase I isoform alpha (Homo sapiens) (UniProt P48729). As to conditions: at 0.1 µM.
Assay [7] shares this target. As to conditions: at 1 µM.
For assay [8], the target named is Casein kinase I isoform gamma-1 (Homo sapiens) (UniProt Q9HCP0). The note with it: at 0.1 µM.
Sequence of Casein kinase I isoform gamma-1 (Homo sapiens) (Q9HCP0 whole entry, looked up, canonical isoform): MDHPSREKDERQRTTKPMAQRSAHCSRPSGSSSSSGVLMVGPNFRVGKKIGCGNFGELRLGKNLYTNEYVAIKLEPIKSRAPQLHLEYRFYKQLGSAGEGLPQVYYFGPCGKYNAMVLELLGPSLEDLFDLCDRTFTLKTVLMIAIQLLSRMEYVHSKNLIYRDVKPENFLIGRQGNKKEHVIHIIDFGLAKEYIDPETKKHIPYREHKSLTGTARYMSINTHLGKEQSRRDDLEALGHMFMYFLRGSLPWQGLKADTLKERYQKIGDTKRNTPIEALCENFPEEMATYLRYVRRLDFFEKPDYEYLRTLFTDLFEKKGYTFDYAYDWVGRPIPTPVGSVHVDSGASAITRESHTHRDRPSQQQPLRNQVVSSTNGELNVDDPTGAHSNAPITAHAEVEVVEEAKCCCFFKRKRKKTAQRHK
Assay [9] has the same target. As to conditions: at 1 µM.
In assay [10] the target is Casein kinase I isoform gamma-2 (Homo sapiens) (UniProt P78368). The note with it: at 0.1 µM.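 Also: values are mean inhibition figures reported as part of the GSK PKIS dataset.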
Sequence of Casein kinase I isoform gamma-2 (Homo sapiens) (P78368 whole entry, looked up, canonical isoform): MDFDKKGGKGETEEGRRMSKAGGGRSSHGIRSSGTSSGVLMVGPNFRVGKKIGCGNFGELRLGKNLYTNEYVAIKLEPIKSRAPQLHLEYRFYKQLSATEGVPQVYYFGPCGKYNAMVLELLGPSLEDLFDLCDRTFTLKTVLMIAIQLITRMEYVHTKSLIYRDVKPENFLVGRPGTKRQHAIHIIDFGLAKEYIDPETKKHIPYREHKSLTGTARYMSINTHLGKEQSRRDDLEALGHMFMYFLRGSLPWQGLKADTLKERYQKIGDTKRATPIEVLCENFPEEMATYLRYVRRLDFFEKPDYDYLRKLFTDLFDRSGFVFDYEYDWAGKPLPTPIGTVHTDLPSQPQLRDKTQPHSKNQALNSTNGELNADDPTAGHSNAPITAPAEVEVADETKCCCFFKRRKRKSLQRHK

Sequence of Casein kinase I isoform alpha (Homo sapiens) (P48729 2-337 limits assumed): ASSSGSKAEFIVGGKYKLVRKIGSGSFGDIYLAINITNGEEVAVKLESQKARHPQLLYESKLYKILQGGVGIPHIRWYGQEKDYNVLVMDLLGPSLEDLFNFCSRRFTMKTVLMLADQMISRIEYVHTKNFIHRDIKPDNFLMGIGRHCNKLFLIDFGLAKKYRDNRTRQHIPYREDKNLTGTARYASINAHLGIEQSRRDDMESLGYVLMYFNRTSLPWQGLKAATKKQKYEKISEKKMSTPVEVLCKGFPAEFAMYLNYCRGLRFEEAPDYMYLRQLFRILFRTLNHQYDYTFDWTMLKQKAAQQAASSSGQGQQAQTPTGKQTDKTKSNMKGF

For the compound `CS(=O)(=O)CCN(CC#N)Cc1ccc(-c2ccc3ncnc(Nc4ccc(OCc5cccc(F)c5)c(Cl)c4)c3c2)o1`, the inhibition is 1.61% in assay [1]; 1.37% in assay [2]; 1.5% in assay [3]; 0.63% in [4]; 1.39% in assay [5]; 1% in assay [6]. Also, the inhibition in assay [7] is 2.88%; in [8], -2.14%; in [9], -3.1%; in assay [10] it was -1.98%.
Take `NS(=O)(=O)c1cccc(-c2ccc3c(NC(=O)C4CC4)n[nH]c3c2)c1`: the inhibition in assay [1] is 0.44%; in assay [2], -0.2%; in assay [3], -0.47%; in [4], -0.61%; in assay [5], -0.16%; in [6], 4.11%. For the same compound, the inhibition was 4.53% in assay [7], -0.89% in assay [8], 0.05% in assay [9] and -0.75% in [10].
Turning to `O=C1NC(=O)C(c2ccccc2Cl)=C1Nc1cccc(O)c1`, the inhibition was 6.91% in assay [1]; 1.56% in assay [2]; 1.53% in assay [3]; 1.05% in assay [4]; -1.27% in [5]; 4.13% in assay [6]. For the same compound, the inhibition was 2.81% in assay [7], 2.54% in [8], 3.11% in assay [9] and 1.14% in assay [10].
Take `COC(=O)Nc1nc2cc(Oc3cccc(NC(=O)Nc4cc(C(F)(F)F)ccc4F)c3)ccc2[nH]1`: the inhibition in assay [1] was 4.23%; in [2], -0.26%; in assay [3], -0.63%; in [4], -0.42%; in [5], -1.58%; in assay [6] it was -1.03%. For the same compound, the inhibition in assay [7] was -0.8%; in assay [8] it was 0.24%; in assay [9], 0.48%; in assay [10], -0.21%.
As for `CN(C)c1cc2c(Nc3ccc4nc(Cc5ccccc5)[nH]c4c3)ncnc2cn1`, the inhibition in [1] was 4.24%; in [2], 5.14%; in assay [3], 5.29%; in [4], 4.42%; in assay [5] it was 3.59%; in assay [6], 3.65%. In addition, the inhibition turned out to be 6.31% in assay [7], 4.21% in assay [8], 5.5% in [9] and 3.69% in assay [10].
For the compound `COc1cc(C=NNc2ncnc3c2cnn3-c2ccccc2)ccc1O`, the inhibition is 21.5% in assay [1]; 5.71% in assay [2]; 1.92% in [3]; 1.3% in assay [4]; -1.3% in [5]; 4.04% in [6]. Besides, the inhibition in assay [7] worked out at 6.98%; in [8], 1.27%; in assay [9], 3.26%; in assay [10] it was 2.04%.
For the compound `Cc1nn(C)c2cc(N(C)c3ccnc(Nc4cccc(S(N)(=O)=O)c4)n3)ccc12`, the inhibition in [1] is 10.3%; in assay [2] it was 3.95%; in assay [3] it was 5.39%; in assay [4], 1.61%; in [5], 2.71%; in assay [6], 0.9%. The inhibition amounted to 0.72% in assay [7], 2.37% in [8], 2.59% in [9] and 1.72% in [10].
Consider `Cc1cccc(-c2n[nH]cc2-c2ccc3ncccc3n2)n1`, for which the inhibition in [1] is -2.11%; in assay [2], 0.8%; in assay [3], 0.75%; in [4] it was -0.09%; in assay [5], 1.08%; in assay [6], 1.85%. Moreover, the inhibition amounted to 1.42% in assay [7], 0.4% in [8], 1.1% in assay [9] and 0.55% in assay [10].
Take `CCc1cccc(NC(=O)Nc2ccc(Oc3ccc4nc(NC(=O)OC)[nH]c4c3)cc2)c1`: the inhibition is 0.79% in assay [1]; 1.3% in assay [2]; 1.11% in assay [3]; 0.77% in assay [4]; 1.72% in assay [5]; 2.12% in [6]. Also, the inhibition in [7] was found to be 0.76%; in assay [8], 1.05%; in [9] it was 0.85%; in assay [10], 1.08%.
In the case of `[O-][S+]1CCN(Cc2ccc(-c3ccc4ncnc(Nc5ccc(OCc6ccccc6)c(F)c5)c4c3)o2)CC1`, the inhibition in [1] was 2.87%; in [2], 1.77%; in [3], 0.49%; in assay [4] it was 0.63%; in assay [5], -1.37%; in [6], 2.43%. Further, the inhibition in assay [7] was 4.39%; in assay [8] it was 2.09%; in assay [9] it was 3.44%; in [10], 1.93%.
For `NCc1ccc(-c2nc(-c3ccc(Cl)c(O)c3)c(-c3ccncc3)[nH]2)cc1`, the inhibition was 1.76% in assay [1]; 0.52% in [2]; 0.46% in assay [3]; -0.98% in assay [4]; -1.3% in [5]; 3.06% in assay [6]. Besides, the inhibition in assay [7] is 15.7%; in [8] it was 0.41%; in [9], 2.73%; in [10], 0.27%.
Regarding `N#Cc1c(NC(=O)c2cccc3ccccc23)sc2c1CCCC2`, the inhibition was 6.64% in [1]; 3.39% in [2]; 2.26% in [3]; 0.88% in assay [4]; 0.92% in [5]; -0.66% in assay [6]. In addition, the inhibition in [7] was 2.15%; in [8], 2.73%; in assay [9] it was 2.82%; in assay [10], 2.2%.
`O=C1Nc2ccc(C(=O)c3ccco3)cc2C1=Cc1cc(Cl)c(O)c(Cl)c1`: the inhibition in assay [1] was 40.7%; in assay [2] it was 1.18%; in assay [3] it was 3.77%; in assay [4], 1.82%; in assay [5], 1.41%; in [6] it was -0.89%. The inhibition in [7] worked out at 5.16%; in assay [8], 2.49%; in [9] it was 4.24%; in assay [10] it was 1.66%.
As for `COc1cc2ncn(-c3cc(OCc4ccccc4Cl)c(C(N)=O)s3)c2cc1OC`, the inhibition in assay [1] was determined as 28.7%; in assay [2] it was 1.82%; in assay [3], 4.67%; in assay [4], 0.7%; in assay [5], 1.63%; in [6], 1.79%. For the same compound, the inhibition is 0.67% in assay [7], 0.19% in [8], 1.8% in assay [9] and -0.04% in assay [10].
As for `COc1cccc(-n2ncc3c(N/N=C/c4cccc(F)c4)ncnc32)c1`, the inhibition came out at 5.66% in [1]; 2.14% in assay [2]; 2.06% in assay [3]; 0.63% in assay [4]; 0.82% in assay [5]; 2.35% in assay [6]. Besides, the inhibition in assay [7] is 2.18%; in assay [8] it was -1.45%; in assay [9], -0.75%; in assay [10], -1.9%.
Regarding `CS(=O)(=O)CCNCc1nc(-c2ccc3ncnc(Nc4ccc(F)c(Cl)c4)c3c2)cs1`, the inhibition in [1] turned out to be 2.28%; in [2], 1.9%; in assay [3], 0.45%; in [4] it was 0.45%; in assay [5], 1.08%; in assay [6], 0.89%. Also, the inhibition in [7] was 1.04%; in assay [8], 1.14%; in [9], 1.55%; in assay [10], 1.92%.
On to `CS(=O)(=O)Nc1ccc(N/C=C2\C(=O)Nc3ccccc32)cc1`, for which the inhibition was 14.2% in assay [1]; 0.15% in [2]; 2.2% in assay [3]; -1.89% in assay [4]; -1.19% in assay [5]; -2.3% in assay [6]. Moreover, the inhibition was 7.96% in assay [7], -1.92% in assay [8], 1.81% in assay [9] and -1.68% in [10].
